Inconclusive results are not listed. A call without a number means that no potency is given here. The source made the active and inactive calls. Calls follow the shape of the dose curve; as a rule, active = well fitted cell-killing curve with a large enough effect; inconclusive = small, poorly fitted or top-dose-only effect, or effect the other way; inactive = flat fitted curve, though single readings scatter.
Potency is read from the fitted curve at half-maximal effect.

The test can be described thus: Identifying Small Molecule Inhibitors of Pancreatic Cancer Stem Cells (SN12C, Spheroid) (AID 1259360). The settings on record: Potency: SN12C spheroid viability; series mostly up to 46.1 µM. Put shortly: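 After a 4 h attachment period, compounds were pinned into wells and cultures held 48 h under standard incubator conditions. Viability was then measured as CellTiter-Glo luminescence following 10 min at room temperature.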
On to `COc1ccc(CCN2CCN(CCCc3ccccc3)CC2)cc1OC`, for which the Potency is 13.2 µM (active).
As to `COc1cc(Nc2ncc3c(n2)-c2ccc(Cl)cc2C(c2c(F)cccc2OC)=NC3)ccc1C(=O)O`, the Potency result is “inactive”.
In the case of `Cc1cc(-c2nnc3n2CCCCC3)c(C)n1-c1ccc(F)cc1` it was “inactive”; in that of `CCC(=O)N[C@H]1CC[C@H](C(=O)N(C)c2ccc(-c3nc4ccccc4o3)cc2)C1`, 18.7 µM (active).
On to `CC(C)(N)C(=O)N[C@H](COCc1ccccc1)C(=O)N1CCC2(CC1)CN(S(C)(=O)=O)c1ccccc12`, for which the Potency entry was “inactive”.
For `COc1ccc(CC2=NN3C([C@@H](CCc4ccccc4)[C@@H](C)O)=NC(C)C3C(=O)N2)cc1OC` (stereo not given in full), the Potency result was “inactive”.
Under `CCOc1ccc(Cc2cc([C@@H]3O[C@H](CO)[C@@H](O)[C@H](O)[C@@H]3O)ccc2Cl)cc1` stands “inactive”; under `CCc1cncnc1N1CCN(Cc2nc3ccc(C(F)(F)F)cc3[nH]2)CC1`, 14.8 µM (active).
For the compound `OCCC#Cc1nc(-c2ccc(F)cc2)c(-c2ccncc2)n1CCCc1ccccc1`, the Potency was 20.9 µM (active).
In the case of `CNC(=O)c1ccc(C)c(-n2c(C)cc(OCc3ccc(F)cc3F)c(Br)c2=O)c1`, the Potency was 4.69 µM (active).
Under `C/C(=C\C(=O)Nc1ccccc1C(=O)O)c1ccc2ccccc2c1` stands “inactive”; under `C[C@]12CCC(=O)C=C1CC[C@@H]1[C@@H]2[C@@H](O)C[C@@]2(C)[C@H]1CC[C@]2(O)C(=O)CO`, “inactive”; under `CCC(C)(C)C(=O)O[C@H]1C[C@@H](C)C=C2C=C[C@H](C)[C@H](CC[C@@H]3C[C@@H](O)CC(=O)O3)[C@H]21`, “inactive”.
As to `Cc1ccnc(NS(=O)(=O)c2ccc(NC(=O)Nc3ccc(S(=O)(=O)Nc4nccc(C)n4)cc3)cc2)n1`, the Potency was 18.7 µM (active).
For the compound `COc1ccc(C2=N[C@H](c3ccc(Cl)cc3)[C@H](c3ccc(Cl)cc3)N2C(=O)N2CCNC(=O)C2)c(OC(C)C)c1`, the Potency entry is “inactive”.
With `C[C@@H]1CN(Cc2ccc(F)cc2)[C@@H](C)CN1C(=O)c1cc2c(C(=O)C(=O)N(C)C)cn(C)c2cc1Cl`, the Potency was 16.6 µM (active).
Consider `O=C(c1cc(Cc2n[nH]c(=O)c3ccccc23)ccc1F)N1CCN(C(=O)C2CC2)CC1`, for which the Potency was 18.7 µM (active).
Turning to `Cc1cc2c(F)c(Oc3ncnn4cc(OC[C@@H](C)O)c(C)c34)ccc2[nH]1`, the Potency result was “inactive”.
Regarding `N#CC[C@H](C1CCCC1)n1cc(-c2ncnc3[nH]ccc23)cn1`, the Potency entry is “inactive”.
Consider `CCOC(=O)N[C@@H]1CC[C@@H]2[C@@H](C1)C[C@H]1C(=O)O[C@H](C)[C@H]1[C@@H]2C=Cc1ccc(-c2cccc(F)c2)cn1`, for which the Potency is 14.8 µM (active).

Source of the values: PubChem BioAssay (NCATS).
